Laboratory results: PubChem BioAssay
Active and inactive are the calls of the source.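 How the source made its calls, unless noted: active means visual image review flags a hit and inhibition of aggregation exceeds 20%; inconclusive means visual hit but inhibition at or below 20%; inactive means no hit on visual image review.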

Columns and labels:
[1] = inhibitors of TNFa-induced NFkB p65 translocation, primary screen, imaging, HUVEC, MLSMR starter and 10KST1 sets (AID 438;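 active means inhibition above 20% together with a positive visual image hit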;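 further: compound added about 3h40 before a 20 min TNFalpha stimulation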;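 on inhibition: signal is the nuclear over cytoplasmic p65 intensity ratio per well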); settings: HUVEC TNFa-induced p65 nuclear translocation; cell count: measured here: nuclei count (cytotoxicity indicator), at 2.08 µM; inhibition: at 2 µM, stronger effect = higher value, 0% TNFa-plus-vehicle, 100% no-TNFa wells
[2] = reduction of polyQ htt aggregates in cells – imaging, exon1htt(103Q)mCFP cells, high-content imaging, primary screen (AID 483); settings: exon1htt(103Q)mCFP cell line, aggregate imaging, at 2 µM; inhibition of aggregation: stronger effect = higher value; nuclei count: measured here: cell count, toxicity;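 further: compound exposure lasted 3 days before fixation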;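 on nuclei count: percent of the per-plate median nuclei count of sample wells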
[3] = endothelial E-selectin expression blockers – imaging, HUVEC, immunofluorescence, MLSMR starter and 10KST1 sets, primary screen (AID 487;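 active means visually confirmed hit in the image check and inhibition above 20%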;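 on inhibition: signal is fraction of cell area covered by stained E-selectin grains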;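 on nuclei count: 100% = median nuclei count of all wells on the same plate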); settings: HUVEC TNFalpha-induced E-selectin immunofluorescence imaging, at 2 µM; inhibition: stronger effect = higher value; nuclei count: measured here: cell number, toxicity
[4] = target: Voltage-gated potassium channel subunit beta-2 (Rattus norvegicus) (UniProt P62483); experiment: inhibitors of rat Kvbeta2 reductase activity – biochemical, NADPH fluorescence, primary screen (AID 622;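 active means fluorescence slope higher than the sample average by over 3 SD, cut at about -0.22 in these data, passing the limit was not always enough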;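 further: slope of raw intensity against log time taken from 70 to 1610 s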); settings: recombinant KvBeta, 4-cyanobenzaldehyde reduction, at 10 µM, stronger effect = higher value
[5] = target: Voltage-gated potassium channel subunit beta-2 (Rattus norvegicus) (UniProt P62483); experiment: enhancers of rat Kvbeta2 NADPH turnover – biochemical, NADPH fluorescence, primary screen (AID 623;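 active means NADPH fluorescence slope more negative than the mean of all samples by about 3 SD, 99.7% confidence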;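 further: fluorescence intensity change per second fitted from 20 to 320 s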); settings: Recombinant KvBeta, NADPH fluorescence decrease slope, 10 min; at 10 µM; stronger effect = lower value
[6] = target: Alpha-2C adrenergic receptor (Homo sapiens) (UniProt P18825); experiment: compounds altering alpha2C-coupled GIRK flux – cell-based, HEK293 alpha2C/GIRK1/2, thallium flux, primary screen (AID 624;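 active means fluorescence slope after compound addition differing from the mean of all screened samples at 99.7% confidence, in either direction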;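 further: slope of fluorescence ratio to pre-addition baseline per second over 15 to 24 s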); settings: thallium flux BTC fluorescence, at 10 µM, actives lie on both sides
[7] = blockers of RIG-like receptor reporter activation – cell-based, Sendai virus stimulus, luciferase, 10K MLSCN set, TLR/RLR signaling modifier project, primary screen (AID 602276;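 active means inhibition at or above 50% at 10 µM; inactive means inhibition below 50%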;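 further: firefly luciferase from ISG56 promoter only with Renilla not read in this screen; 0% = Sendai virus plus DMSO and 100% = medium plus DMSO without virus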); settings: HEK293 RL24 IRF3 luciferase reporter, at 10 µM, stronger effect = higher value
[8] = TLR3 IRF3 reporter activation blockers – cell-based, poly I:C stimulus, luciferase, 10K MLSCN set, primary screen (AID 602277;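 active means inhibition of the reporter signal at or above 50%; inactive means inhibition below 50%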); settings: HEK293-TLR3 RL24 IRF3 luciferase reporter, at 10 µM, stronger effect = higher value

Chain of Voltage-gated potassium channel subunit beta-2 (Rattus norvegicus) (P62483 whole entry, looked up): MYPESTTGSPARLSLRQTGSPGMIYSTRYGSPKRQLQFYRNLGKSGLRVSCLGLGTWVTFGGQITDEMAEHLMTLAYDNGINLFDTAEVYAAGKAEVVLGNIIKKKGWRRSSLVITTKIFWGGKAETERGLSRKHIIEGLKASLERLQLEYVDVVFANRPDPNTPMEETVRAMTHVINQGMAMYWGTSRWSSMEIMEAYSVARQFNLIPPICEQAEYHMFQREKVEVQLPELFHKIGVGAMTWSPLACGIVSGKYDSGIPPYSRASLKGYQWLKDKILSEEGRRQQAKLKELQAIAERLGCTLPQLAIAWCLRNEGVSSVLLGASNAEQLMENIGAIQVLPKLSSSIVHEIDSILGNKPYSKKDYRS
Chain of Alpha-2C adrenergic receptor (Homo sapiens) (P18825 whole entry, looked up): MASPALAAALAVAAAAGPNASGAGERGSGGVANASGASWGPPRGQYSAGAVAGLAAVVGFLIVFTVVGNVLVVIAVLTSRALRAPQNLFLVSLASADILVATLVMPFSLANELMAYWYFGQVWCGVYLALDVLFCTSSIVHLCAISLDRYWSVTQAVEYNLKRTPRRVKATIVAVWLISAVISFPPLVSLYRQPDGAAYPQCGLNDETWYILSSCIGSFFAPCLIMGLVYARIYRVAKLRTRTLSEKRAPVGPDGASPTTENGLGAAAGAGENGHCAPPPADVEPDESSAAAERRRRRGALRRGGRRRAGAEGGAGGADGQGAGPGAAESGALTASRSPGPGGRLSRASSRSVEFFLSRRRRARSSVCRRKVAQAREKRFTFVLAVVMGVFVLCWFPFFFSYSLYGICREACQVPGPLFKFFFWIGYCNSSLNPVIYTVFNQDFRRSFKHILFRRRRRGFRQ

SMILES | cell count [1] | inhibition [1] | inhibition of aggregation [2] | nuclei count [2] [%] | inhibition [3] | nuclei count [3] [%] | fluorescence slope [4] | NADPH fluorescence slope [5] | slope [6] | inhibition [7] | inhibition [8]
CC(C)CCn1c(=O)c2ccccc2n2c(CN(C)Cc3ccccc3)nnc12 | 486 | -14.2% (inactive) | 0.2% (inactive) | 101 | -78.1% (inactive) | 170 | -0.537 (inactive) | 1.9e-05 (inactive) | 0.00576 (inactive) | 8.18% (inactive) | 26.3% (inactive)
CC(C)CC1NC2(C(=O)N(C)c3ccccc32)C2C(=O)N(C(C)C)C(=O)C12 (centres undefined) | 798 | -5.5% (inactive) | -49.8% (inactive) | 72.1 | 13.8% (inactive) | 103 | -0.482 (inactive) | 9.4e-06 (inactive) | 0.00636 (inactive) | -1.45% (inactive) | -17% (inactive)
COC(=O)c1[nH]c(C)c(/C(O)=C2\C(=O)C(=O)N(CCN3CCOCC3)C2c2cccs2)c1C (centres undefined) | 450 | -4.8% (inactive) | 2.2% (inactive) | 96.3 | -53.2% (inactive) | 126 | -0.254 (inactive) | -2.8e-05 (inactive) | 0.00576 (inactive) | 15.2% (inactive) | 11.2% (inactive)
CN(CC(=O)O)S(=O)(=O)c1cc(Cl)ccc1Cl | 416 | 3.5% (inactive) | -0.4% (inactive) | 111 | -8.7% (inactive) | 101 | -0.437 (inactive) | -5e-05 (inactive) | 0.0044 (inactive) | -11.4% (inactive) | -16.7% (inactive)
CCOC(=O)N1CCN(c2c(NCCCOC(C)C)c(=O)c2=O)CC1 | 642 | -1.6% (inactive) | -10.2% (inactive) | 109 | 27.9% (inactive) | 122 | -0.513 (inactive) | -2.4e-05 (inactive) | 0.00694 (inactive) | 7.84% (inactive) | 16% (inactive)
CC(NC(=O)c1cc2c(=O)n(C)c3ccccc3c2n1C)c1ccc2c(c1)OCCO2 (centres undefined) | 798 | -4.4% (inactive) | 3.3% (inactive) | 139 | -41.1% (inactive) | 107 | -0.623 (inactive) | -2.2e-05 (inactive) | 0.00677 (inactive) | 4.73% (inactive) | 4.98% (inactive)
COc1ccc(NC(=O)CSc2nnc(Cc3cccn3C)n2-c2ccc(F)cc2)cc1 | 576 | 1.1% (inactive) | -14.5% (inactive) | 23.2 | -72.7% (inactive) | 112 | -0.577 (inactive) | 1.2e-05 (inactive) | 0.00735 (inactive) | 15% (inactive) | 18.7% (inactive)
Cc1ccccc1-n1c(=O)cc(NCc2ccc3c(c2)OCO3)[nH]c1=O | 447 | 1.6% (inactive) | 40.2% (active) | 74.9 | -155% (inactive) | 95.2 | -0.614 (inactive) | 1.9e-05 (inactive) | 0.00889 (inactive) | 16.5% (inactive) | 19.7% (inactive)
C=CCn1c(=O)c2ccccc2n2c(SCC(=O)Nc3cc(C)on3)nnc12 | 469 | -22.4% (inactive) | -23.3% (inactive) | 113 | -50.6% (inactive) | 153 | -0.605 (inactive) | -4.3e-05 (inactive) | 0.00622 (inactive) | 3.33% (inactive) | 5.94% (inactive)
Nn1c(Cc2ccccc2F)nnc1SCC(=O)N1CC(=O)Nc2ccccc21 | 324 | 20.7% (inactive) | 11.9% (inactive) | 107 | -11.5% (inactive) | 105 | -0.39 (inactive) | 6.9e-08 (inactive) | 0.00403 (inactive) | 11.5% (inactive) | 36.8% (inactive)
Cc1ccccc1-n1nc(C)c2cc(C(=O)NCc3cccnc3)sc21 | 374 | -1.1% (inactive) | -18.9% (inactive) | 116 | -51.5% (inactive) | 113 | -0.493 (inactive) | -6.5e-05 (inactive) | 0.0199 (active) | 10.7% (inactive) | 44.3% (inactive)
CC(=O)N(C(C)=O)c1c(C#N)c(C)n(-c2ccccc2)c1C(=O)c1ccccc1 | 430 | 8.5% (inactive) | 4.6% (inactive) | 102 | 24.1% (inactive) | 110 | -0.503 (inactive) | -3.8e-05 (inactive) | 0.00413 (inactive) | 27% (inactive) | 26.6% (inactive)
CC(C)(C)C(=O)CNS(=O)(=O)c1ccc(S(=O)(=O)NC2CCCC2)cc1 | 479 | 6% (inactive) | 2.6% (inactive) | 113 | -35.9% (inactive) | 94.4 | -0.47 (inactive) | 2.8e-05 (inactive) | 0.00543 (inactive) | 9.9% (inactive) | 22.1% (inactive)
Cn1c(=O)c2c(nc(NCCNC(=O)c3ccco3)n2Cc2ccccc2Cl)n(C)c1=O | 424 | 7.1% (inactive) | 1.7% (inactive) | 98.3 | – | 136 | -0.354 (inactive) | -2.6e-05 (inactive) | 0.00598 (inactive) | -7.85% (inactive) | 2.32% (inactive)
C=CCn1c(COc2ccc(Cl)cc2)nnc1SCC(=O)N1CC(=O)Nc2ccccc21 | 315 | 1.9% (inactive) | -0.9% (inactive) | 104 | -6.5% (inactive) | 110 | -0.425 (inactive) | -2.1e-05 (inactive) | 0.00537 (inactive) | 3.41% (inactive) | 4.64% (inactive)
O=C(CCOc1ccccc1)NCc1ccccc1 | 729 | -17.6% (inactive) | -3.7% (inactive) | 97.3 | 12.7% (inactive) | 114 | -0.559 (inactive) | 7.4e-05 (inactive) | 0.00548 (inactive) | 11.5% (inactive) | 12.3% (inactive)
O=C(OCC(=O)N1CCCC1)c1ccccc1OCc1ccccc1 | 576 | -10.8% (inactive) | -9.8% (inactive) | 95.3 | -42.5% (inactive) | 123 | -0.505 (inactive) | -3.9e-05 (inactive) | 0.00498 (inactive) | -11.3% (inactive) | 6.16% (inactive)
CCN(CC)S(=O)(=O)c1ccc(NC2CCCc3ccccc32)nc1 (centres undefined) | 451 | 7.1% (inactive) | 15.4% (inactive) | 103 | – | 163 | -0.594 (inactive) | -3e-05 (inactive) | 0.00558 (inactive) | 11.9% (inactive) | 17.1% (inactive)
CC(C)C(NC(=O)OCc1ccccc1)C(=O)OCC(=O)NCc1ccco1 (centres undefined) | 511 | -2.9% (inactive) | -14.8% (inactive) | 114 | 7.4% (inactive) | 119 | -0.366 (inactive) | 2.2e-05 (inactive) | 0.00253 (inactive) | 0.314% (inactive) | 5.27% (inactive)
CN(C#N)c1nc(N2CCOCC2)nc(N2CCOCC2)n1 | 424 | -3.8% (inactive) | -5.5% (inactive) | 104 | -192% (inactive) | 105 | -0.612 (inactive) | 6.7e-06 (inactive) | 0.00573 (inactive) | 16.7% (inactive) | 20% (inactive)
COc1ccc(Br)cc1CNC(=O)CCc1nc(-c2ccc(C)cc2)no1 | 517 | -4% (inactive) | -13.7% (inactive) | 98.4 | -2.8% (inactive) | 120 | -0.314 (inactive) | -6.4e-07 (inactive) | 0.00305 (inactive) | 15.2% (inactive) | 28.1% (inactive)
CCOC(=O)Cc1c(C)c2c(O)cc(O)cc2oc1=O | 450 | 9% (inactive) | -19.7% (inactive) | 111 | – | 150 | -0.0503 (inactive) | 6.3e-06 (inactive) | 0.00591 (inactive) | 15.2% (inactive) | 9.57% (inactive)
CCOc1ccc(Nc2nc(Cc3nnc(SCC(N)=O)o3)cs2)cc1 | 453 | 6.7% (inactive) | -0.8% (inactive) | 104 | – | 154 | -0.608 (inactive) | -2.2e-05 (inactive) | 0.00638 (inactive) | 9.26% (inactive) | 14% (inactive)
COC(=O)C1=C(C)n2nnnc2NC1c1ccc(Cl)cc1 (centres undefined) | 340 | 3.6% (inactive) | -8.8% (inactive) | 99.4 | -119% (inactive) | 80.4 | -0.367 (inactive) | 1.8e-05 (inactive) | 0.00153 (inactive) | 2.58% (inactive) | 10.6% (inactive)
CSCCC(NC(=O)c1ccco1)C(=O)O (centres undefined) | 411 | 4.4% (inactive) | -0.5% (inactive) | 105 | -358% (inactive) | 143 | -0.534 (inactive) | -4e-05 (inactive) | 0.00451 (inactive) | -9.48% (inactive) | -11.3% (inactive)
COc1ccc(-c2nnc(SCC(=O)NC(=O)NCc3ccco3)o2)cc1 | 417 | 5.6% (inactive) | -7.4% (inactive) | 102 | – | 157 | -0.455 (inactive) | 9.2e-05 (inactive) | 0.00577 (inactive) | 18.6% (inactive) | 24.4% (inactive)
c1ccc(CNc2ncnc3ccccc23)cc1 | 537 | -12.4% (inactive) | -8.7% (inactive) | 70.8 | -32.1% (inactive) | 107 | -0.408 (inactive) | -4.8e-05 (inactive) | 0.00588 (inactive) | -14.3% (inactive) | -78% (inactive)
O=C(NCC(c1cccnc1)N1CCN(c2ccccc2)CC1)c1ccc2c(c1)OCO2 (centres undefined) | 362 | -1.8% (inactive) | 25.6% (inactive) | 87.1 | 29.6% (inactive) | 83.3 | -0.619 (inactive) | -1.3e-05 (inactive) | 0.00563 (inactive) | 8.91% (inactive) | 16.3% (inactive)
COc1cc(C2CC(=O)NC3=C2C(=O)CC(C)(C)C3)ccc1O (centres undefined) | 380 | -2.2% (inactive) | 6.5% (inactive) | 101 | 2.8% (inactive) | 105 | -0.41 (inactive) | -4.2e-05 (inactive) | 0.00203 (inactive) | 1.82% (inactive) | 16.2% (inactive)
